Measurements published in PubChem BioAssay AID463215 (Sanford-Burnham Center for Chemical Genomics, 2010).
Screen size: about 4,600 compounds; about 2,900 (63%) were called active. So high a share suggests a set chosen from earlier hits. Not all results are given here. Unmarked numbers belong to inactive results.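 The calls were made as follows: active = inhibition of yeast growth at or above a set limit in either of two replicates at 10 µM; inactive = the rest.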

Experiment: TIM10 isogenic control strain growth inhibition – single concentration, luminescence, S. cerevisiae, counter-screen for tim10-1 synthetic lethality project, confirmation (AID 463215);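 also: isogenic wild-type TIM10 control yeast grown in succinate dextrose medium; this counterscreen used the strain with wild-type TIM10; 0% = yeast with DMSO and 100% = medium wells lacking yeast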
Settings: BacTiter-Glo luminescence, 24 h, at 10 µM, hits give high values

| SMILES | inhibition |
| --- | --- |
| CC(=O)Oc1ccc(N(C(C)=O)S(=O)(=O)c2ccc3ccccc3c2)cc1Br | 40.5% (active) |
| Cc1ccc(N2C(=O)C3C4C=CC(CC4)C3C2=O)cc1Cl (configuration not stated) | 0.2% |
| Cc1cc(C)nc(S/C=C/C(=O)c2ccccc2)n1 | 60.8% (active) |
| Cc1ccoc1C(=O)Nc1cccc(Oc2ccccc2)c1 | 61% (active) |
| O=C(/C=C/c1ccc(Cl)c([N+](=O)[O-])c1)c1cccnc1 | 81.2% (active) |
| COc1ccc(O)c(C(=O)c2cnc3c(c2)c(-c2ccc(F)cc2)c(C#N)c(=O)n3C)c1 | 3.75% |
| CCOc1ccccc1/C=c1\sc2nc(-c3ccco3)nn2c1=O | 48.9% (active) |
| CCn1c(/C=C/c2ccc([N+](=O)[O-])o2)nc2ccccc2c1=O | 80.8% (active) |
| Cc1nn2c(c1-c1ccccc1)N=C(c1ccco1)CC2c1ccccc1 (configuration not stated) | -19.4% |
| COc1ccc(CN(C(=O)CSc2nnc(-c3ccc(OC)c(OC)c3)o2)c2ccc(F)cc2)cc1 | 19% |
| CC1(C)CCSC(/C=C/c2ccccc2)=N1 | 56.7% (active) |
| CCc1cc(C(N)=O)c(NC(=O)c2ccc(OC)cc2)s1 | 59.7% (active) |
| COc1ccc(C(=O)Nc2ccccc2C(=O)N/N=C/c2ccc(O)c(OC)c2)cc1 | 93.3% (active) |
| CN(C)CCCN(C(=O)c1ccc(S(=O)(=O)N2CCCc3ccccc32)cc1)c1nc2ccc(F)cc2s1 | 41.4% (active) |
| Cc1ccc2nc(N(CCN(C)C)C(=O)C3=COCCO3)sc2c1 | 34.9% (active) |
| Cc1ccc(-c2noc(CSc3nnc(-c4ccncc4)n3-c3ccc(F)cc3)n2)cc1 | 30.2% (active) |
| N/C(=N\OC(=O)CCc1ccccc1)c1ccc(Cl)cc1 | 57.2% (active) |
| O=C1c2ccccc2C(=O)N1CC1c2ccccc2CCN1S(=O)(=O)c1ccccc1 (configuration not stated) | 22.5% |
| Cc1ccc(/C=N/NC(=S)NC2CCCCC2)o1 | 11.8% |
| Cc1[nH]c(=O)c(C(=O)/C=C/c2ccccc2)c2c1CCCC2 | 38.8% (active) |
| Cc1ccccc1NCC(=O)N/N=C\c1ccc([N+](=O)[O-])s1 | 37.2% (active) |
| NC(=S)N/N=C/c1coc2cc(Cl)ccc2c1=O | 50.8% (active) |
| Cc1ccc(Nc2nc(Cl)c(C=O)s2)cc1 | 10.7% |
| Cc1cc(N)n2nc(-c3ccc(C(C)(C)C)cc3)cc2n1 | 9.25% |
| O=c1nc2s/c(=C\c3ccco3)c(=O)n2nc1Cc1ccccc1 | 56.5% (active) |

| SMILES | inhibition |
| --- | --- |
| CC(/C=N/NC(=O)c1cc(-c2ccc3ccccc3c2)n[nH]1)=C\c1ccco1 | 42.5% (active) |
| COc1ccc(Nc2nc(N)nc(CSC(=S)N3CCC(C)CC3)n2)cc1 | -1% |
| O=C1NC(=O)C2C1C(c1ccc([N+](=O)[O-])cc1)=NN2Cc1ccccc1 (configuration not stated) | 4.5% |
| Cc1cc(C)n(-c2nc(SCC(=O)N3CCCC3)c3c4c(sc3n2)CCCC4)n1 | 23.4% |
| C/C(=N/NC(=S)Nc1ccccc1)c1ccc2c(c1)OCO2 | 38.8% (active) |
| O=C(Nc1cccc(Cl)c1)C1CCCN(c2cnccn2)C1 (configuration not stated) | 5.7% |
| O=C(CN1CCN(S(=O)(=O)c2ccc3ccccc3c2)CC1)NC(=O)NC1CCCCC1 | 23.4% |
| COc1ccc2[nH]cc(/C=C(/C#N)S(=O)(=O)c3ccccc3)c2c1 | 38% (active) |
| CCc1ccc2c(c1)C1(NN=C(c3ccccc3)S1)C(=O)N2 (configuration not stated) | 43.3% (active) |
| CC(C)CC(=O)NC(=S)Nc1ccc(F)cc1F | 15.1% |
| COc1ccc(/C(N)=N/OC(=O)CCCc2ccccc2)cc1 | 39.8% (active) |
| COc1ccc(/C=C(\C#N)C(=O)ONC2=NCCCCC2)cc1 | 59% (active) |
| O=C(Oc1c(-c2ccco2)oc2ccccc2c1=O)c1cccnc1 | 48% (active) |
| Cc1[nH]n(C(N)=S)c(=O)c1N=Nc1ccc(Cl)cc1Cl | 51.7% (active) |
| CC1=C/C(=N\OS(=O)(=O)c2ccccc2)C=CC1=O | -32.8% |
| CC(=NCc1ccco1)c1c(C(F)(F)F)[nH]n(-c2nc3ccccc3s2)c1=O | 57.4% (active) |
| O=C(O)c1ccc(N/N=C/c2cn(-c3ccccc3)nc2-c2cccs2)cc1 | 64.8% (active) |
| COc1ccc2c(CN3CCN(S(=O)(=O)c4cccs4)CC3)cc(=O)oc2c1 | -35.7% |
| NS(=O)(=O)c1ccc(NC(=S)Nc2ccc(Br)c(Cl)c2)cc1 | 16.9% |
| O=S(=O)(ON(c1ccccc1)S(=O)(=O)c1ccccc1)c1ccccc1 | -4.35% |
| C=C(C)COc1ccc(-c2n[nH]c(C)c2-c2ccccc2)c(O)c1 | 40.1% (active) |
| CCOC(=O)C(=Cc1ccccc1OC)C(=O)OCC | 27.6% |
| O=C(ON=C1CCN(S(=O)(=O)c2ccccc2)CC1)c1ccc(Cl)cc1 | 62.2% (active) |
| O=C(N/N=C/c1c[nH]c2ccccc12)c1cc2ccccc2o1 | 22.9% |
| Fc1ccc(-n2c(Cc3ccccc3)nnc2SCc2nc(-c3ccc(Cl)cc3)no2)cc1 | 37.8% (active) |

| SMILES | inhibition |
| --- | --- |
| Cc1cc(N=Nc2ccc3ccccc3c2)ccc1O | 88.4% (active) |
| CCn1c(CSCc2c(Cl)cccc2Cl)n[nH]c1=S | 35.4% (active) |
| Cc1cc(C)c(S(=O)(=O)c2ccccc2)c(OC(=O)c2c(F)cccc2Cl)n1 | -5.1% |
| O=C(Nc1ccc2oc(-c3ccccc3F)nc2c1)c1ccco1 | 62.4% (active) |
| CSC(=S)N/N=C/c1c[nH]c2ccccc12 | 20.1% |
| Cc1ccc(-c2nn(C(C)(C)C)c3ncnc(N)c23)cc1 | 54.8% (active) |
| O=c1oc2ccccc2cc1-c1csc(Nc2ccc(O)cc2)n1 | 39.9% (active) |
| COc1ccc(Oc2cn[nH]c2-c2ccc(OC)cc2O)cc1 | 31% (active) |
| O=C1c2ccccc2S(=O)(=O)N1CC(O)Cn1c2ccccc2c2ccccc21 (configuration not stated) | 46.1% (active) |
| CCCCNC(=S)N/N=C1\CCCCc2ccccc21 | 34.3% (active) |
| Cc1csc(NC(=S)Nc2cccc(Cl)c2)n1 | 9.5% |
| O=C(/C=C/c1cccs1)c1cc(Cl)ccc1OC(=O)N1CCOCC1 | 40.2% (active) |
| O=C(COC(=O)c1ccc([N+](=O)[O-])o1)NC12CC3CC(CC(C3)C1)C2 | 44.8% (active) |
| FC(F)(F)c1cnc(Oc2ccccc2-c2nnc(-c3ccc(Cl)cc3)o2)c(Cl)c1 | 5.25% |
| COc1ccc(-c2oc3ncn(Cc4ccco4)c(=N)c3c2-c2ccc(OC)cc2)cc1 | 38.8% (active) |
| N/C(=N\OC(=O)Cc1ccccc1[N+](=O)[O-])c1ccc(Br)cc1 | 53% (active) |
| c1ccc(-c2nnc3n2NC(c2ccc4c(c2)OCO4)S3)cc1 (configuration not stated) | 59.1% (active) |
| N/C(Cc1ccc([N+](=O)[O-])cc1)=N\OC(=O)C1CCCCC1 | 49.2% (active) |
| CCNC(=S)N(CCc1c(C)[nH]c2ccc(C)cc12)Cc1ccco1 | 20.2% |
| Cc1ccc(NC(=O)c2cccs2)cc1S(=O)(=O)N(C)C | -1.3% |
| CC1CCC2CCCCC2N1C(=O)c1cc([N+](=O)[O-])cc([N+](=O)[O-])c1 (configuration not stated) | 33% (active) |
| O=C(CSc1cccc[n+]1[O-])c1ccc(-c2ccccc2)cc1 | 44.2% (active) |
| CN(C)c1ccnc2sc(C(=O)c3ccccc3)c(N)c12 | 25.4% |
| O=C(NNc1c2ccccc2nc2ccccc12)c1cc2ccccc2cc1O | -21.2% |
| Oc1ccc(/C=N/N(Cc2ccccc2)c2ccccc2)cc1 | 28.2% |

| SMILES | inhibition |
| --- | --- |
| COCCNC(=O)/C(C#N)=C/c1cccc(OCc2ccccc2)c1 | 69.5% (active) |
| O=[N+]([O-])c1cccc(Nc2c3ccccc3nc3ccccc23)c1 | 21.6% |
| O=C(CCN1CCc2ccccc2C(O)(c2ccccc2)C1)c1ccc2c(c1)OCCO2 (configuration not stated) | 46.2% (active) |
| Oc1c(Cl)cc(Cl)c(Cl)c1Cc1c(O)c(Cl)cc(Cl)c1Cl | 89.8% (active) |
| Cc1ccccc1OCC(=O)Nc1ccc(N2CCN(C(=O)C(C)C)CC2)c(Cl)c1 | 62.8% (active) |
| COc1cccc(NC(=O)CSc2nccn(-c3ccc4c(c3)OCCO4)c2=O)c1 | 8.7% |
| COc1ccc(Nc2cc(C)nc(-n3nc(C)cc3C)n2)cc1 | 34.1% (active) |
| CC(C)Oc1c(Br)cc(Br)cc1/C=N/NC(N)=S | 23.6% |
| CN1C(=O)/C(=N/OC(=O)c2ccccc2Br)c2ccccc21 | 61.5% (active) |
| Nc1cccc(-c2cc(-c3ccccc3)nc(-c3cccc(N)c3)n2)c1 | 36.6% (active) |
| CCc1cccc(CC)c1NC(=S)NCc1ccc2[nH]c(C)cc2c1 | 52.9% (active) |
| COc1ccc(Cn2c(-c3ccc(Cl)cc3)c[n+]3ccccc23)cc1 | 34.7% (active) |
| COc1ccc(-c2cc(-c3ccc(N)cc3)nc(N)c2C#N)cc1OC | 33.8% (active) |
| COC(C/C=C/C(=O)[C@@H](C)OCc1ccccc1)OC | 39.4% (active) |
| Cc1cccc(NC(=O)c2ccc([N+](=O)[O-])o2)c1 | 81.6% (active) |
| COc1cc([N+](=O)[O-])ccc1NC(=O)COC(=O)CCOc1ccc(C)cc1 | 43.4% (active) |
| CC(C)(C)C(=O)c1cnc(Nc2ccccc2)s1 | 21.1% |
| CC(C)N(Cc1ccccc1)C(=S)Nc1ccc(OC(F)F)cc1 | -14% |
| S=C(NCCCc1ccccc1)Nc1ccc(Br)cc1 | 31.7% |
| N/C(Cc1ccc([N+](=O)[O-])cc1)=N\OC(=O)COc1ccc2ccccc2c1 | 51% (active) |
| C[C@@H](NC(=O)OC(C)(C)C)c1nnc(S(=O)(=O)Cc2ccccc2)o1 | 43.6% (active) |
| CC(C)(CCl)C(=O)Nc1ccc(Sc2ccc(F)cc2)cc1 | 41% (active) |
